Screens: PubChem, Center for Chemical Genomics, University of Michigan
This excerpt belongs to a sample that is enriched for hits.
Dicer inh: blocks human Dicer maturation of pre-miR-21 | Q9UPY3 | AID 1347074 | z-score at 25 µM | cat-ELCCA pre-miR-21 Dicer processing, chemiluminescence; stronger effect = higher value | 6% of 47,000 active; in the data active = z-score above about 3, passing the limit was not always enough;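 note: higher signal means more uncleaved substrate so more Dicer inhibition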
Each line names hits and unclear results; the compound was inactive in the other large screens.

Cc1ccc(S(=O)(=O)N2CCN(Cc3ccc4c(c3)OCO4)CC2)cc1C	none
N#CCCCCOc1ccc2c(=O)cc(-c3ccccc3)oc2c1	none
CCN1C(=O)C(O)(CC(=O)c2cccnc2)c2ccccc21 (configuration not stated)	none
Nc1ccc(O)c(C(=O)O)c1	none
COc1ccc(OC)c(CNc2nc3ccccc3n2C)c1	none
COc1ccc(C2Oc3ccccc3C3CC(c4ccccc4O)=NN32)cc1OC (configuration not stated)	Dicer inh 4.8
CCc1ccc(C2c3c(oc4ccc(C)cc4c3=O)C(=O)N2CCCN2CCOCC2)cc1 (configuration not stated)	none
CCn1c[n+](CC(O)COc2cccc(OC)c2)c2ccccc21 (configuration not stated)	none
OC(CN1CCOCC1)Cn1c2ccc(Br)cc2c2cc(Br)cc(Br)c21 (configuration not stated)	none
Cc1ccc2[nH]c(C)c(CN3CC(C)OC(C)C3)c(=O)c2c1 (configuration not stated)	none
S=C(Nc1ccc(Cl)cc1)Nc1ccc(Cl)cc1	none
CCSCCOC(=O)C1=C(C)NC2=C(C(=O)CC(c3cccs3)C2)C1c1ccc2c(c1)OCO2 (configuration not stated)	none
CCOc1cccc(C2c3c(oc4ccccc4c3=O)C(=O)N2Cc2ccc3c(c2)OCO3)c1 (configuration not stated)	none
CCOC(=O)NC(=S)Nc1ccc(C(C)(C)C)cc1NC(=S)NC(=O)OCC	none
CSc1nnc(-c2ccc(C)cc2)o1	none
CCCOc1ccc(N2C(=O)C3C4C=CC(C)(O4)C3C2=O)cc1 (configuration not stated)	none
COc1ccc(CN2CCN(Cc3cc(Br)ccc3OC)CC2)cc1	none
CCOC(=O)c1c(C)oc2ccc(OCc3ccc(F)cc3)cc12	none
COc1cc(C=Nc2ccc(C)c(NC(C)=O)c2)cc(OC)c1OC	none
Cc1nn(C)c(C)c1Cc1c(F)cccc1Cl	none
Cn1c(N/N=C/c2ccncc2)nc2c1c(=O)n(Cc1ccccc1)c(=O)n2C	none
Cc1nc2ccccc2c2c1C(=O)CC(c1ccc(F)cc1)=N2	none
COCCOC(=O)C1=C(C)NC2=C(C(=O)CCC2)C1c1ccc(Cl)cc1 (configuration not stated)	none
Cc1cc(Br)c(-n2nc(C)c3c(C)cc(=O)oc32)cc1C	none
Cc1cccc2c1N(C(=S)Nc1ccccc1Cl)CCC2	none
Cc1cc(Cl)ccc1NC(=S)NCCCNC1CCCCC1	none
COc1cccc(C2Oc3c(OC)cccc3C3CC(c4cc(OC)ccc4O)=NN32)c1 (configuration not stated)	none
CCOC(=O)C1=C(C)NC2=C(C(=O)CCC2)C1c1ccc(OC)cc1OC (configuration not stated)	none
CCSCCOC(=O)C1=C(C)NC2=C(C(=O)CCC2)C1c1ccc(C(=O)OC)cc1 (configuration not stated)	none
COc1ccc(NS(=O)(=O)c2ccc(NS(=O)(=O)c3ccc(C)cc3)cc2)nn1	none
O=C1C(Oc2ccccc2)C(c2ccc3c(c2)OCO3)N1CCc1ccc(F)cc1 (configuration not stated)	none
CCSCCOC(=O)C1=C(C)NC2=C(C(=O)CCC2)C1c1ccccc1OC(C)C (configuration not stated)	none
O=C1CC(c2ccccc2)CC2=C1C(c1ccc(F)c(F)c1)Nc1ccccc1N2 (configuration not stated)	Dicer inh 4.6
COc1ccc(C2CC(=O)C3=C(C2)Nc2ccccc2NC3c2ccc(F)cc2)cc1 (configuration not stated)	none
Cc1ccc(C(NC(=O)C(C)C)c2ccc3cccnc3c2O)cc1 (configuration not stated)	none
O=c1oc(-c2ccccc2Cl)nc2ccc(I)cc12	none
Clc1ccc(-c2nc3cc(CN4CCCCC4)ccc3o2)cc1	Dicer inh 4.3
c1ccc(CN2CCN(Cc3c[nH]c4ccccc34)CC2)cc1	Dicer inh 6.9
CCOC(=O)c1ccc2c(c1)C1C=CCC1C(c1ccc(Br)cc1)N2 (configuration not stated)	Dicer inh 5.6
Cc1nc(C)c(-c2csc(Nc3ccc(C(=O)O)c(O)c3)n2)s1	none
c1ccc2oc(-c3ccc(-c4nc5ccccc5o4)cc3)nc2c1	none
COc1ccc(O)c(C2=NN3C(C2)c2cccc(OC)c2OC3c2cccc(F)c2)c1 (configuration not stated)	none
O=C1C2C3C=CC(C3)C2C(=O)N1c1nccs1 (configuration not stated)	none
Cc1ccc(S(=O)(=O)CCN(CCS(=O)(=O)c2ccc(C)cc2)c2ncccn2)cc1	none
COc1cccc(OCC(O)Cn2c(C)[n+](C)c3ccccc32)c1 (configuration not stated)	none
COc1ccc(OC)c(CN2CCN(Cc3c[nH]c4ccccc34)CC2)c1	none
CC(=O)Oc1cc2sc(=O)oc2c2ccccc12	none
Cc1nc(N2CCN(Cc3ccc4c(c3)OCO4)CC2)[nH]c(=O)c1CCC(C)C	Dicer inh 3.7
OC1(c2ccc(Cl)cc2)CCN(Cc2cn[nH]c2-c2ccccc2)CC1	none
O=c1cc(-c2cc(Br)cc3c2OCOC3)oc2ccccc12	Dicer inh 3.49
C=CCOc1ccc(C2CC(=O)Oc3c2c(=O)n(C)c2ccccc32)cc1 (configuration not stated)	none
CC1=C(C(=O)OCCOc2ccccc2)C(c2coc3ccccc3c2=O)C2=C(CC(C)(C)CC2=O)N1 (configuration not stated)	Dicer inh 3.4
COC(=O)c1sc(Sc2cccs2)c2c1CC(C)(C)CC2=O	none
COc1ccccc1Nc1nc(-c2c(C)nc3cc(C)ccn23)cs1	Dicer inh 4.56
COc1ccc(CNCc2ccc3c(c2)OCO3)cc1	none
CCOC(=O)c1c(C)n(-c2ccc(N(C)C)cc2)c2ccc(O)cc12	Dicer inh 6.6
Cc1nc(-c2ccc(S(=O)(=O)NCc3nc(-c4ccc(C(F)(F)F)cc4)no3)s2)cs1	none
Cc1cc(NS(=O)(=O)c2ccc(Cl)cc2)no1	none
Cc1[nH]nc2c1C(c1ccc(OC(=O)N3CCOCC3)cc1)C(C#N)=C(N)O2 (configuration not stated)	none
COc1cccc(C2Nc3ccccc3NC3=C2C(=O)CC(c2cccs2)C3)c1 (configuration not stated)	Dicer inh 3.4
CCOC(=O)c1c(NC(=O)CCC(=O)O)sc(C)c1C	none
NNC(=O)Nc1ccc(C(F)(F)F)cc1Cl	none
O=C1c2cc(S(=O)(=O)Nc3ccccc3)ccc2-c2ccc(S(=O)(=O)Nc3ccccc3)cc21	none
C=CCn1c(SC(C(C)=O)C(=O)OCC)nnc1-c1ccncc1 (configuration not stated)	none
Cc1ccc(-n2[nH]c(C)c(C=Nc3ccc(Cl)cc3)c2=O)cc1	none
O=C(c1cn(CCOc2ccccc2F)c2ccccc12)C1CC1	none
Cc1ccc(C2Nc3ccccc3NC3=C2C(=O)CC(c2ccc4c(c2)OCO4)C3)s1 (configuration not stated)	Dicer inh 5.42
CCOc1ccc(/C=N/NC(=S)Nc2ccc(S(=O)(=O)N3CCCCC3)cc2)cc1	Dicer inh 7.3
CC1CCN(C(=O)CCCC(=O)O)CC1	none
CN(C)c1ccc(-c2nc3n(n2)C(c2ccc(Cl)cc2)C2=C(CC(C)(C)CC2=O)N3)cc1 (configuration not stated)	Dicer inh 3.6
CCOC(=O)c1cc(-c2cccs2)no1	none
O=C(O)c1nccnc1C(=O)NC(c1ccccc1)c1ccccc1	none
CCOC(=O)c1noc(C)c1-c1csc(N/N=C/c2ccccc2)n1	none
CCOCCOC(=O)C1=C(C)NC2=C(C(=O)CCC2)C1c1cc(OC)c(OC)cc1Br (configuration not stated)	none
O=C(CSc1nc2ccccc2s1)N1CCN(CCO)CC1	none
COc1ccc(/C(O)=C2/C(=O)C(=O)N(CCN(C)C)C23C(=O)N(C)c2ccccc23)cc1 (configuration not stated)	none
